A selection: hits, their analogues and other compounds. The true share with any hit is near 2.4%.
TNF death inh: blocks TNF-alpha induced death of Jurkat FADD-/- cells | actives 0.068% (n = 220,000) | Jurkat FADD-/- TNF necroptosis rescue, ATP luminescence, 24 h; 0 = TNF only, 100 = no-TNF cells | activation (protection from cell death), % at 10 µM;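 active = activation, meaning protection from cell death, of at least 50% relative to plate controls; inactive = activation below 50%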;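 also: necroptosis triggered by 40 ng/mL TNF-alpha added together with compound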
MCL1-BIM inh: MCL1-BIM-BH3 interaction inhibition (human); Q07820; GST-MCL1 / FITC-Bim-BH3 fluorescence polarization; inhibition, % at 10.9 µM; actives 0.68% (n = 320,000); AID 2057;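 active = inhibition above the mean inhibition of all tested compounds plus 3 SD, set per campaign, cut at about 40% in these data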;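 also: higher means more loss of mP so more displacement of Bim peptide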
Target sequence (Q07820 whole entry, looked up): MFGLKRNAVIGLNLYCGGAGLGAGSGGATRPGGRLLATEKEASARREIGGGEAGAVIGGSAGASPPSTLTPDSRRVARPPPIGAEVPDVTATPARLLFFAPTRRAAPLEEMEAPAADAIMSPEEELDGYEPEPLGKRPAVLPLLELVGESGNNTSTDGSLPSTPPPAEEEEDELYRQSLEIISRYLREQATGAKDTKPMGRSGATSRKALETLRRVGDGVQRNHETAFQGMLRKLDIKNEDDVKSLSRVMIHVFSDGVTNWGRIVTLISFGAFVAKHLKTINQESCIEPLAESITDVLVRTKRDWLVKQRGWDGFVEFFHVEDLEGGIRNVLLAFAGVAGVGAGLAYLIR
zVAD death inh: L929 zVAD cell death inhibition; L929 zVAD necroptosis rescue, ATP luminescence, 24 h; with zVAD 60 µM; viability rescue, % at 10 µM; actives 0.38% (n = 220,000);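 active = activation, scaled between plate controls, above about 75%, limit read from the data; inactive = activation under that limit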
Mcl1 Noxa PPI: disrupts binding of human Mcl-1 to Noxa peptide | inhibition, % at 21.7 µM | Q07820 | AID 1022 | TR-FRET Mcl-1/Noxa peptide binding, 2 h | actives 1.5% (n = 220,000);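 active = compounds that cut the protein-peptide binding signal by more than 50% relative to plate controls in a single-dose test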;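 also: His-tagged Mcl-1 with rhodamine Noxa BH3 peptide and terbium anti-His antibody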
Mcl-1 Bim block: disrupts Bim peptide binding to human Mcl-1; Q07820; Bead-based flow cytometry, Bim peptide-Mcl-1 binding; inhibition, % at 10 µM; actives 0.1% (n = 190,000); AID 1009; in the data active = inhibition above about 40%
Mcl1 Bid PPI: Mcl-1/Bid interaction inhibition; Q07820; TR-FRET Mcl-1/Bid-Dy647 peptide binding, 1536-well; inhibition, % at 21.7 µM; actives 0.97% (n = 220,000); AID 1021;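 active = compounds that cut the binding signal by more than half at the single screening dose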;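 also: His-tagged Mcl-1 with europium anti-His antibody binding Bid BH3 peptide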
BCLXL inh confirm: Bcl-xL (human) inhibition, MCL1 counter-screen confirmation; inhibition, % at 10.9 µM; GST-Bcl-xL / FITC-Bim BH3 peptide FP binding; actives 54% (n = 1,700); shares compounds with MCL1-BIM inh;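 active = inhibition above a cutoff equal to the mean inhibition of all tested compounds plus 3 SD, cut at about 30% in these data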
Target sequence (Q07817 whole entry, looked up): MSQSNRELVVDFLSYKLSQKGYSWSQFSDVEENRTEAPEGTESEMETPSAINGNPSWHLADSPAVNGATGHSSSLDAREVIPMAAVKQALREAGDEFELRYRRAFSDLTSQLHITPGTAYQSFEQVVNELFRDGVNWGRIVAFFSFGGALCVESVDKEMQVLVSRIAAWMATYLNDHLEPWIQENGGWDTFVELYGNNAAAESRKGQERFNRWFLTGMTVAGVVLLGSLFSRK
MCL1 BIM confirm: confirmation of human MCL1 and BIM-BH3 interaction inhibitors | actives 61% (n = 1,700) | shares compounds with MCL1-BIM inh | inhibition, % at 10.9 µM | GST-MCL1 / FITC-Bim-BH3 fluorescence polarization;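 active = inhibition above the average of all tested compounds plus 3 SD, cut at about 40% in these data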
Large screens that a line does not name were inactive (follow-up assays come after a bar, where shown).

CCOc1ccc(Nc2cc(C)c3ccccc3n2)cc1	none (no result: TNF death inh, zVAD death inh, Mcl1 Noxa PPI, Mcl-1 Bim block, Mcl1 Bid PPI)
COc1ccc(-c2ccc3c(N)c(C(=O)NC(C)C)sc3n2)cc1OC	none (no result: Mcl-1 Bim block)
CN(CC(=O)Nc1ccccc1Br)C(=O)CN1CCN(Cc2ccc(Cl)cc2)CC1	none (no result: TNF death inh, zVAD death inh, Mcl1 Noxa PPI, Mcl-1 Bim block, Mcl1 Bid PPI)
Cc1cc(OC(C)C(=O)Nc2ccncc2)ccc1Cl (stereo not given)	none (no result: TNF death inh, zVAD death inh, Mcl1 Noxa PPI, Mcl-1 Bim block, Mcl1 Bid PPI)
Cc1ccc(-n2c(SCC(=O)NCc3ccco3)nnc2-c2cccnc2)cc1	none
CCOc1ccc(C(CC(=O)O)NC(=O)COc2ccc3ccccc3c2)cc1OC (stereo not given)	none (no result: TNF death inh, zVAD death inh, Mcl1 Noxa PPI, Mcl-1 Bim block, Mcl1 Bid PPI)
O=S(=O)([O-])C(c1ccccc1)[n+]1ccccc1 (stereo not given)	MCL1-BIM inh 47 (no result: TNF death inh, zVAD death inh, Mcl1 Noxa PPI, Mcl-1 Bim block, Mcl1 Bid PPI) | BCLXL inh confirm inactive | MCL1 BIM confirm inactive
CCn1c(SCC(=O)N2CCCC2)nnc1-c1ccco1	none (no result: TNF death inh, zVAD death inh, Mcl1 Noxa PPI, Mcl-1 Bim block, Mcl1 Bid PPI)
Cc1ccccc1-c1cc2nc(-c3ccc([N+](=O)[O-])cc3)cc(=O)n2[nH]1	none
Cc1ccc(F)c([C@H]2C3C=CCC(c4ccccc4)C3C(=O)N2Cc2ccccc2)c1 (stereo not given in full)	none (no result: Mcl-1 Bim block)
N#Cc1c(N)sc(=S)c2c1CCCC2	MCL1-BIM inh 160 | BCLXL inh confirm 62 | MCL1 BIM confirm 92
O=C(NCc1ccco1)c1c2c(nc3ccccc13)CCC2	MCL1-BIM inh 58, Mcl1 Noxa PPI 102 | BCLXL inh confirm inactive | MCL1 BIM confirm 68
S=c1[nH]nc(-c2ccco2)n1/N=C/c1ccc(Cl)cc1Cl	none
COc1cccc(COC(=O)C2CCN(C(=O)c3ccc(F)cc3)CC2)c1OC	none (no result: TNF death inh, zVAD death inh, Mcl1 Noxa PPI, Mcl-1 Bim block, Mcl1 Bid PPI)
Cc1ccc2nc(-c3ccc(O)c(O)c3)cn2c1	MCL1-BIM inh 40 (no result: TNF death inh, zVAD death inh, Mcl1 Noxa PPI, Mcl-1 Bim block, Mcl1 Bid PPI) | BCLXL inh confirm 61 | MCL1 BIM confirm 82
c1cc(CNc2ccc3c(c2)OCO3)ccn1	MCL1-BIM inh 85 | BCLXL inh confirm 64 | MCL1 BIM confirm 81
Cc1ccc(NC(=O)COC(=O)Cn2cnc3ccccc32)cc1S(=O)(=O)N(C)C	none
CC(C)c1onc(C(=O)NC(C)c2ccccc2)c1[N+](=O)[O-] (stereo not given)	none
COc1cc(C(=O)Nc2ccc3c(c2)Cc2ccccc2-3)cc(OC)c1OC	none
Cc1ccc(CNC(=O)CC(C)S(=O)(=O)c2ccc3c(c2)NC(=O)CS3)o1 (stereo not given)	MCL1-BIM inh 86 (no result: TNF death inh, zVAD death inh, Mcl1 Noxa PPI, Mcl-1 Bim block, Mcl1 Bid PPI) | BCLXL inh confirm inactive | MCL1 BIM confirm inactive
CCCSC1=N/C(=C\c2ccsc2)C(=O)S1	none
OCC1CCCN(c2ncnc3scc(-c4ccccc4)c23)C1 (stereo not given)	none
c1coc(-c2nnc(-c3ccco3)nn2)c1	MCL1-BIM inh 75 (no result: TNF death inh, zVAD death inh, Mcl1 Noxa PPI, Mcl-1 Bim block, Mcl1 Bid PPI) | BCLXL inh confirm 39 | MCL1 BIM confirm 68
CCc1nnc(NC(=O)c2ccncc2)s1	none
CCOc1cccc(C2C(C(=O)c3ccc(C)o3)=C(O)C(=O)N2c2nccs2)c1 (stereo not given)	MCL1-BIM inh 143 | BCLXL inh confirm 156 | MCL1 BIM confirm 183
Nc1ccc(O)c(-c2nc3ccccc3s2)c1	MCL1-BIM inh 61, Mcl1 Noxa PPI 71 | BCLXL inh confirm 37 | MCL1 BIM confirm inactive
COc1ccc(OC)c(/C=C/c2nc3ccccc3[nH]c2=O)c1	MCL1-BIM inh 83 (no result: TNF death inh, zVAD death inh, Mcl1 Noxa PPI, Mcl-1 Bim block, Mcl1 Bid PPI) | BCLXL inh confirm 98 | MCL1 BIM confirm 99
CN(C)C(=O)c1cc(C(=O)Cc2ccccc2)c[nH]1	none (no result: TNF death inh, zVAD death inh, Mcl1 Noxa PPI, Mcl-1 Bim block, Mcl1 Bid PPI)

Screening data: PubChem, several laboratories
